Inhibition data for 54 compounds are collected here from PubChem BioAssay AID1987 (The Scripps Research Institute Molecular Screening Center, 2009).

The structures appear in SMILES notation. Where “and” joins values, the source holds several entries; their conditions need not be identical. Equal values may be shown once. In all, about 320,000 compounds went through this assay and about 560 (0.17%) were called active. The entries come from a sample that favours actives as a whole. A number with no mark means an inactive call.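 Rule for the calls: active = inhibition above the campaign's mean inhibition across all tested compounds plus 3 SD (cut at about 9.5% in these data); inactive = the rest.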

Serine/threonine-protein phosphatase 5 (Homo sapiens), sequence (P53041 whole entry, looked up): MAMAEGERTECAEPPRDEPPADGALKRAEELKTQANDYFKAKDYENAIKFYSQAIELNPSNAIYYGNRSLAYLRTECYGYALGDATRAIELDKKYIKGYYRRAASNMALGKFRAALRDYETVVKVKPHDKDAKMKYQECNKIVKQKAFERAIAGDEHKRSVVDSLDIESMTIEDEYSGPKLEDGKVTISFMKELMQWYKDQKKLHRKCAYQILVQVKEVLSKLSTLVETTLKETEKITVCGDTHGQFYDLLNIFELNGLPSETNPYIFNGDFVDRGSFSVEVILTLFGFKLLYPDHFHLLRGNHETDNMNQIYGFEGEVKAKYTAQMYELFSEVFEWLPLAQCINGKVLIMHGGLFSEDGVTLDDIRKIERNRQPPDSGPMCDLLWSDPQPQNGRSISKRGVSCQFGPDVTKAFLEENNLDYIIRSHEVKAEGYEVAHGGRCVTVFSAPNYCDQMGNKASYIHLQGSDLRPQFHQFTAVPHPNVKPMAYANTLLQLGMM

The experiment addresses Serine/threonine-protein phosphatase 5 (Homo sapiens) (UniProt P53041). Briefly: PP5 phosphatase inhibitors, primary screen, biochemical, fluorescence (AID 1987).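 Note: 0% = DMSO only and 100% = 100 µM cantharidin control.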 The settings on record: purified PP5c, OMFP substrate fluorescence; at 6.7 µM; stronger effect = higher value.
For the compound `CC1CC(C)(C)n2c(O)c(N=NC(N)=S)c3cccc1c32` (centres undefined), the inhibition is 3.55%.
To `CN1CC(=O)N=C1N` belongs 2.26% and -0.51%; to `Cc1ccc(CCN2CC(C(=O)O)CC2=O)cc1` (centres undefined), 5.13%.
For `COc1ccccc1C(=O)NCCC(=O)N(C)Cc1cccnc1` the value was 0.46%.
To `Cc1cccn2cc(-c3cccc(S(=O)(=O)N4CCCCC4)c3)nc12` belongs 0.22%.
On to `O=C(O)c1cc(S(=O)(=O)Nc2ccc3cn[nH]c3c2)ccc1Br`, for which the inhibition is 4.94%.
For `CCOC(=O)c1sc(N(Cc2ccccc2)C(=O)CN2C(=O)CN(C)C2=O)nc1C` the value was -1.26%; for `CCc1nnc(NC(=O)c2cc(S(=O)(=O)N3CCCCC3)ccc2C)s1`, 3.35%; for `C=CCN1CCN(C(=O)CCCc2ccccc2)CC1`, 2.37%.
Consider `CC(C)(C)C(=O)Nc1c(Br)c(C2CC2)nn1-c1ccccc1`, for which the inhibition was 0.27%.
Take `O=C(COc1ccccc1)Nc1ccc(F)cc1`: the inhibition was 0.71%.
For `NCCCC[C@@H]1NC(=O)[C@H](CCC(=O)O)NC(=O)c2cc([N+](=O)[O-])cc(I)c2NCC[C@@H](C(N)=O)NC1=O` the value was 4.27%.
For `CCNc1nc(NC(C)C)nc(N2CC(=O)N(CC(=O)OCC)C2=N)n1` the value was -0.1%.
To `COc1ccc(/C=C2\SC(=S)N(CCCC(=O)NC3CCCC3)C2=O)cc1OC` belongs -4.92%.
Take `O=C(O)CCc1nc2cc(Cl)ccc2n(Cc2ccccc2)c1=O`: the inhibition was -2.07%.
For `COc1ccc(OC)c(C(=O)c2coc3ccc(OC)cc23)c1` the value was 3.44%.
For `COC(=O)c1ccccc1NC(=O)CSc1n[nH]c(-c2ccncc2)n1` the value was 2.98%.
To `CCCN(CCC)S(=O)(=O)c1ccc(C(=O)N2CC3CCC(CC3)C2)cc1` belongs 2.42%; to `CC1CCCCC1NC(=O)C1CCCN1S(=O)(=O)c1cccc2nsnc12` (centres undefined), -5.55%.
As for `O=C1C(C=NCC2CCCO2)=C(O)c2ccccc21` (centres undefined), the inhibition was 2.92%.
To `C=C(C)CNc1cc(S(=O)(=O)N2CCOCC2)ccc1Oc1ccccc1` belongs 4.3%; to `O=C(NCc1ccccc1)C1=C[C@@H](c2ccc(C(F)(F)F)cc2)C[C@@H](OCc2ccc(CO)cc2)O1`, 7.35%.
To `COc1ccc(OC)c(C(=O)c2ccc(C(=O)O)cc2)c1` belongs 10.3% (active); to `Cc1nc(CNS(=O)(=O)c2cc([N+](=O)[O-])ccc2C)cs1`, -0.47%; to `N#Cc1c(N2CCCCC2)nc(N)c2c(N)nc(SCC(=O)O)cc12`, 12.7% (active).
For `COc1ccc(C(=O)NCc2ccc(C)cc2)cc1S(=O)(=O)N1CCCC1` the value was -1.31%; for `Cc1ccc(Cn2c(C)c3cnn(CC(=O)NCc4ccccn4)c(=O)c3c2C)cc1`, -1.29%.
For the compound `O=c1ccc2c(-c3ccccc3S(=O)(=O)O)c3ccc(O)c(O)c3oc-2c1O`, the inhibition was 9.92% (active).
To `c1ccc(C[C@H]2CNCCN2CCC23CC4CC(CC(C4)C2)C3)cc1` belongs 1.23%; to `CC(C)C[C@H](NC(=O)C1CC(=O)N(c2ccc3c(c2)OCCO3)C1)C(=O)NC1CCCC1` (some centres undefined), -0.77%.
`CCOc1cnc(-c2c(-c3ccccc3Cl)noc2C)o1`: the inhibition is 3.98%.
For the compound `Cc1c(C)c2c(OCC(=O)N[C@@H](C(=O)O)c3ccccc3)cc3c(c2oc1=O)CCC(C)(C)O3`, the inhibition was 2.43%.
To `CN(c1ccccc1)S(=O)(=O)c1ccc(NC(=O)COc2ccccc2)cc1` belongs 10.2% (active); to `N#Cc1c(-c2ccccc2)c(-c2ccccc2)n[nH]c1=O`, -1.11%.
To `Cc1noc(C)c1C(=O)N(CC(=O)NC1CCCC1)Cc1ccccc1F` belongs 0.94%; to `Nc1ccc(C(=O)Nc2ccccc2N)cc1`, -0.77%.
To `CN(C)c1ccc(C(CC(=O)O)C(=O)O)cc1` (centres undefined) belongs 0.86%; to `O=C(N=C1SC2CS(=O)(=O)CC2N1c1cc(Cl)ccc1Cl)C1CC1` (centres undefined), -1.21%.
As for `Cc1ccc(CN2CCN(Cc3cccc(C)n3)CC2CCO)cc1` (centres undefined), the inhibition is 0.2%.
As to `CC(=O)Nc1ccccc1OC(C)C(=O)N1CCC(C)CC1` (centres undefined), the inhibition was -1.03%.
For `CC(C)Cn1cnc2c1c(=O)n(CC(=O)NN)c(=O)n2Cc1ccccc1` the value was 1.33%.
As for `CCCCCC1CCC(c2nnc(SCC(C)=O)o2)CC1` (centres undefined), the inhibition was 2.41%.
For `COc1ccc(NC(=O)CCCC(=O)c2ccccc2)cc1` the value was 0.28%; for `CN(C)c1nc(N)nc(CSc2nnnn2-c2cccc3ccccc23)n1`, 11.6% (active).
Turning to `Cc1nnc(SCC(=O)Nc2ncc3c(n2)CC(C)(C)CC3=O)s1`, the inhibition was 2.93%.
As to `CN1CCN(C(=O)Cn2c(C(F)(F)F)nc3ccccc32)CC1`, the inhibition is 0.08%.
With `Cc1cc(N2CCCC2=O)cc(C)c1S(N)(=O)=O`, the inhibition is 0.58%.
To `Cc1cc(C)n(-c2nnc(N3CCN(c4ccccc4)CC3)nn2)n1` belongs -0.74%; to `COc1ccc(CNc2c(CO)cnc3c2cnn3C)cc1`, 0.82%.
To `COc1ccc(CNC(=O)C2(CC3CC(c4ccccc4)=NO3)CCN(C(=O)c3cccc(O)c3)CC2)cc1` (centres undefined) belongs 0.71%; to `Nc1nnc(SCC(=O)NCC(=O)Nc2ccc(F)c(F)c2F)s1`, -0.64%.
To `Cc1cccc(N(C(=O)c2csnn2)C(C(=O)NCc2ccccc2)c2ccncc2)c1` (centres undefined) belongs 1.82%; to `O=C(O)c1n[nH]nc1-c1ccccc1`, 50.7% (active).
Regarding `CC(=O)NCc1ccc(S(=O)(=O)NC2CCN(Cc3ccccc3)CC2)cc1`, the inhibition is 2.13%.

A word on the inhibition: it is the relative decrease from the control value, in per cent.
